About 2,000 (36%) of roughly 5,500 compounds were called active. Another 18% or so got no clear call; they are omitted. Cut-off read from the data, not from the text of the source: active = normalized growth mostly below about 0.91 (no sharp cut-off); inconclusive = no clear call, values can overlap the other calls; inactive = mostly above about 0.92. This is one part of the list.
Experiment: chemical genetic growth profiling, strain panel (AID 1159580);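 note: tested at 20 µM; growth read once vehicle control cultures reached saturation at 30 °C; 1 = growth at the plate median or of vehicle wells; lower values mean less growth of the strain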
Settings: growth OD

Measured: normalized growth

O=C1CC(c2ccccc2)Oc2ccccc21 (configuration not stated)
inactive: S. cerevisiae deletion strains, locus YBR021W, strain FUR4, stronger effect = lower value 0.97 | S. cerevisiae deletion strains, locus YBR229C, strain ROT2, stronger effect = lower value 0.985 | S. cerevisiae deletion strains, locus YCL029C, strain bik1, stronger effect = lower value 0.971 | S. cerevisiae deletion strains, locus YDL035C, strain GPR1, stronger effect = lower value 1.02 | S. cerevisiae deletion strains, locus YDL074C, strain BRE1, stronger effect = lower value 0.989 | S. cerevisiae deletion strains, locus YDL101C, strain DUN1, stronger effect = lower value 0.996 | S. cerevisiae deletion strains, locus YDL185W, strain tfp1, stronger effect = lower value 0.958 | S. cerevisiae deletion strains, locus YDL192W, strain arf1, stronger effect = lower value 0.957 | S. cerevisiae deletion strains, locus YDR101C, strain arx1, stronger effect = lower value 0.958 | S. cerevisiae deletion strains, locus YDR162C, strain NBP2, stronger effect = lower value 1.02 | S. cerevisiae deletion strains, locus YDR318W, strain mcm21, stronger effect = lower value 0.954 | S. cerevisiae deletion strains, locus YDR388W, stronger effect = lower value 0.96 | S. cerevisiae deletion strains, locus YDR502C, strain sam2, stronger effect = lower value 0.96 | S. cerevisiae deletion strains, locus YEL061C, strain CIN8, stronger effect = lower value 0.976 | S. cerevisiae deletion strains, locus YER110C, stronger effect = lower value 0.963 | S. cerevisiae deletion strains, locus YER155C, strain BEM2, stronger effect = lower value 0.982 | S. cerevisiae deletion strains, locus YER167W, strain BCK2, stronger effect = lower value 0.989 | S. cerevisiae deletion strains, locus YGL078C, strain dbp3, stronger effect = lower value 0.96 | S. cerevisiae deletion strains, locus YGL086W, strain mad1, stronger effect = lower value 0.974 | S. cerevisiae deletion strains, locus YGL248W, strain PDE1, stronger effect = lower value 0.993 | S. cerevisiae deletion strains, locus YGR135W, strain pre9, stronger effect = lower value 0.969 | S. cerevisiae deletion strains, locus YGR229C, strain SMI1, stronger effect = lower value 0.985 | S. cerevisiae deletion strains, locus YGR252W, strain gcn5, stronger effect = lower value 1.03 | S. cerevisiae deletion strains, locus YHR030C, strain SLT2, stronger effect = lower value 0.982 | S. cerevisiae deletion strains, locus YHR079C, strain IRE1 (second series), stronger effect = lower value 0.967 | S. cerevisiae deletion strains, locus YHR094C, strain hxt1, stronger effect = lower value 0.972 | S. cerevisiae deletion strains, locus YHR129C, strain ARP1, stronger effect = lower value 0.983 | S. cerevisiae deletion strains, locus YHR200W, strain rpn10, stronger effect = lower value 0.961 | S. cerevisiae deletion strains, locus YIL066C, strain RNR3, stronger effect = lower value 1 | S. cerevisiae deletion strains, locus YIL073C, strain SPO22, stronger effect = lower value 1.05 | S. cerevisiae deletion strains, locus YIL125W, strain kgd1, stronger effect = lower value 0.956 | S. cerevisiae deletion strains, locus YIR030C, strain dcg1, stronger effect = lower value 0.977 | S. cerevisiae deletion strains, locus YJL095W, strain BCK1, stronger effect = lower value 0.932 | S. cerevisiae deletion strains, locus YJL134W, strain LCB3, stronger effect = lower value 0.983 | S. cerevisiae deletion strains, locus YJL168C, strain set2, stronger effect = lower value 0.958 | S. cerevisiae deletion strains, locus YJL187C, strain SWE1 (second series), stronger effect = lower value 1.02 | S. cerevisiae deletion strains, locus YJR043C, strain POL32, stronger effect = lower value 0.958 | S. cerevisiae deletion strains, locus YKL009W, strain mrt4, stronger effect = lower value 1.02 | S. cerevisiae deletion strains, locus YKL068W, stronger effect = lower value 0.966 | S. cerevisiae deletion strains, locus YKL085W, strain MDH1 (second series), stronger effect = lower value 0.972 | S. cerevisiae deletion strains, locus YKL085W, strain MDH1, stronger effect = lower value 0.972 | S. cerevisiae deletion strains, locus YKR001C, strain vps1, stronger effect = lower value 0.927 | S. cerevisiae deletion strains, locus YLR039C, strain RIC1, stronger effect = lower value 0.956 | S. cerevisiae deletion strains, locus YLR058C, strain SHM2, stronger effect = lower value 0.992 | S. cerevisiae deletion strains, locus YLR102C, strain apc9, stronger effect = lower value 0.961 | S. cerevisiae deletion strains, locus YLR262C, strain YPT6, stronger effect = lower value 0.971 | S. cerevisiae deletion strains, locus YLR268W, strain sec22, stronger effect = lower value 0.962 | S. cerevisiae deletion strains, locus YLR330W, strain CHS5, stronger effect = lower value 0.988 | S. cerevisiae deletion strains, locus YLR342W, strain FKS1 (second series), stronger effect = lower value 0.944 | S. cerevisiae deletion strains, locus YLR371W, strain rom2, stronger effect = lower value 0.961 | S. cerevisiae deletion strains, locus YLR418C, strain cdc73, stronger effect = lower value 0.894 | S. cerevisiae deletion strains, locus YML016C, strain PPZ1, stronger effect = lower value 0.974 | S. cerevisiae deletion strains, locus YML032C, strain rad52, stronger effect = lower value 0.949 | S. cerevisiae deletion strains, locus YML124C, strain tub3, stronger effect = lower value 0.95 | S. cerevisiae deletion strains, locus YMR078C, strain ctf18, stronger effect = lower value 0.955 | S. cerevisiae deletion strains, locus YMR223W, strain ubp8, stronger effect = lower value 0.961 | S. cerevisiae deletion strains, locus YMR307W, strain GAS1, stronger effect = lower value 1.01 | S. cerevisiae deletion strains, locus YNL067W, strain RPL9B, stronger effect = lower value 1.03 | S. cerevisiae deletion strains, locus YNL153C, strain GIM3, stronger effect = lower value 1.01 | S. cerevisiae deletion strains, locus YNL233W, strain BNI4, stronger effect = lower value 0.967 | S. cerevisiae deletion strains, locus YNL250W, strain rad50, stronger effect = lower value 0.966 | S. cerevisiae deletion strains, locus YNL271C, strain bni1, stronger effect = lower value 0.947 | S. cerevisiae deletion strains, locus YNL298W, strain CLA4, stronger effect = lower value 0.971 | S. cerevisiae deletion strains, locus YNL307C, strain MCK1, stronger effect = lower value 0.943 | S. cerevisiae deletion strains, locus YNR052C, strain pop2, stronger effect = lower value 0.971 | S. cerevisiae deletion strains, locus YOL006C, strain TOP1, stronger effect = lower value 0.932 | S. cerevisiae deletion strains, locus YOL012C, strain htz1 1 | S. cerevisiae deletion strains, locus YOL147C, strain pex11, stronger effect = lower value 0.942 | S. cerevisiae deletion strains, locus YOR061W, strain CKA2, stronger effect = lower value 0.989 | S. cerevisiae deletion strains, locus YOR069W, strain VPS5, stronger effect = lower value 0.98 | S. cerevisiae deletion strains, locus YOR136W, strain idh2, stronger effect = lower value 0.965 | S. cerevisiae deletion strains, locus YOR144C, strain elg1, stronger effect = lower value 0.949 | S. cerevisiae deletion strains, locus YOR184W, strain ser1, stronger effect = lower value 0.925 | S. cerevisiae deletion strains, locus YOR316C, strain cot1, stronger effect = lower value 0.964 | S. cerevisiae deletion strains, locus YPL055C, strain LGE1, stronger effect = lower value 1 | S. cerevisiae deletion strains, locus YPL241C, strain CIN2, stronger effect = lower value 0.977 | S. cerevisiae deletion strains, locus YPR119W, strain clb2, stronger effect = lower value 0.935 | S. cerevisiae deletion strains, locus YPR141C, strain kar3, stronger effect = lower value 0.954 | S. cerevisiae deletion strains, locus YPR163C, strain tif3, stronger effect = lower value 0.952 | S. cerevisiae deletion strains, locus YPR167C, strain met16, stronger effect = lower value 1.01 | S. cerevisiae deletion strains, strain wtn01, stronger effect = lower value 0.95 | S. cerevisiae strains, strain wild type, stronger effect = lower value 0.988
